Reference: PubChem BioAssay (NCATS)
Inconclusive results are not listed. Where a call stands in place of a potency, no number is given. Unmarked numbers belong to inactive results. Calls of active or inactive are those of the source. Unless noted, calls come from the whole dose curve; as a rule, active = well fitted curve in the direction sought with a large enough effect; inconclusive = small, poorly fitted or top-dose-only effect, or another doubt; inactive = no such curve, though single readings can be large; an effect the other way counts as inactive or inconclusive. Where a SMILES comes first, the peptide text is derived from it. [ ]: non-standard residue; d: D form. pGlu = O=C1CC[C@@H](C(=O)O)N1

Key:
[1] = Primary qHTS for inhibitors of La Crosse Virus (LACV) - induced cell death in SH-SY5Y cells (AID 1508616);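 note: top concentration of the series differs between compounds; higher means more rescue of cells from virus-induced death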
Outline: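 SH-SY5Y cells (6000/well) plated 24 h, then given compounds by pin transfer and LACV at 0.01 MOI for 6 days at 37C. Viability measured by ATPLite luminescence, normalized to infected DMSO and uninfected DMSO.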

[2] = target: Calcium and integrin-binding protein 1 (Homo sapiens) (UniProt Q99828); test: Primary qHTS for Identification of Calcium Integrin Binding Protein 1 (CIB1) Competitor (AID 1508620);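 note: GST tagged CIB1 binding a fluorescein labelled alphaIIb integrin peptide tracer; top concentration of the series differs between compounds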
Chain of Calcium and integrin-binding protein 1 (Homo sapiens) (Q99828 whole entry, looked up): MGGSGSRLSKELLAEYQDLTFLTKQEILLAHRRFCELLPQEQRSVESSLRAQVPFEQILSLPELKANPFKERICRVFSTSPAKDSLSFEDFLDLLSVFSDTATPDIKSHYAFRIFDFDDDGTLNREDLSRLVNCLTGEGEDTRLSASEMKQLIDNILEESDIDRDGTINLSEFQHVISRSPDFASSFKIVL
Outline: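 CIB1-GST (1 uM final) and compound incubated 15 min at room temperature before adding FITC-alphaIIb peptide tracer (100 nM final). Competition for binding read by fluorescence polarization (ex 480, em 540) after another 15 min at room temperature.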

[3] = A High-Content qHTS Against Drug Library for the Identification of Small Molecules that Inhibit DYT1 Early Onset Primary Dystonia-Associated Cell Pathology (AID 1645839; calls by dose curve; note: potency is the fitted concentration of half-maximal effect)
Outline: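 In this high-content image screen, delE TorsinA mislocalization in inducible Flp-In 293 cells is scored as %pathology, with cell count serving as the counterscreen. Compound exposure lasts 48 h under tetracycline induction in reduced-serum medium.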

[4] = Primary qHTS for small molecule stabilizers of the endoplasmic reticulum resident proteome: Secreted ER Calcium Modulated Protein (SERCaMP) assay (AID 1508630)
Outline: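 GLuc-SERCaMP-expressing SH-SY5Y cells, pretreated 16 h with compound, are challenged with thapsigargin to empty ER calcium stores; after 4 h, coelenterazine is added directly to the medium and luminescence is imaged.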

[5] = Counterscreen qHTS for small molecule stabilizers of the endoplasmic reticulum resident proteome: GLuc-NoTag assay (AID 1508627); note: potency is the fitted concentration of half-maximal effect
Outline: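 Luminescence of Gaussia luciferase secreted into the medium (coelenterazine, 0.07x final, unlysed cells) was the read-out. Human SH-SY5Y neuroblastoma cells constitutively secreting untagged GLuc received compound for 19 h, then 100 nM thapsigargin for 4 h.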

[6] = Cell Viability qHTS for small molecule stabilizers of the endoplasmic reticulum resident proteome (AID 1508629); settings: cell viability counter-screen, 100 nM thapsigargin for final 4 h;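 note: potency is the fitted concentration of half-maximal effect; compound exposure about 46 h in total before the viability read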

COC(=O)c1cc(Cl)ccc1OC
outcome [1]: inactive
Potency [2]: inactive
Potency [3]: inactive

COc1cc(NS(=O)(=O)c2ccc(N)cc2)nc(C)n1
outcome [1]: inactive
Potency [4]: inactive

COc1ccc(/C(C)=C/C(=O)O)c(OC)c1
outcome [1]: inactive
Potency [2]: inactive
Potency [3]: inactive

CC(=O)O[C@@H]1C(=O)O[C@@H]2[C@H]1OC(=O)[C@@H]2OC(C)=O
outcome [1]: inactive
Potency [2]: inactive
Potency [3]: inactive

O=C1OC2(c3ccccc31)c1cc(I)c(O)c(I)c1Oc1c2cc(I)c(O)c1I
outcome [1]: inactive
Potency [2]: inactive
Potency [3]: inactive

CC(C)C(=O)Nc1cccc(C(F)(F)F)c1
outcome [1]: inactive
Potency [2]: inactive
Potency [3]: inactive

Cc1cc2nc3ccc(=[N+](C)C)cc-3sc2cc1N
outcome [1]: inactive
Potency [5]: 35.5 µM (active)
Potency [6]: 7.94 µM (active)
Potency [3]: 7.08 µM (active)

CCCCCCCCCCCC[N+](C)(C)Cc1ccccc1
outcome [1]: inactive
Potency [4]: inactive

CCOC(=O)OCC/C(SC(=O)OCC)=C(\C)N(C=O)Cc1cnc(C)nc1N
outcome [1]: inactive
Potency [4]: inactive
Potency [3]: inactive

CN1CC[C@H](c2c(O)cc(O)c3c(=O)cc(-c4ccccc4Cl)oc23)[C@H](O)C1
outcome [1]: inactive
Potency [4]: inactive

CCNC(=O)[C@@H]1CCCN1C(=O)[C@H](CCCN=C(N)N)NC(=O)[C@H](CC(C)C)NC(=O)CNC(=O)[C@H](Cc1ccc(O)cc1)NC(=O)[C@H](CO)NC(=O)[C@H](Cc1c[nH]c2ccccc12)NC(=O)[C@H](Cc1cnc[nH]1)NC(=O)[C@@H]1CCC(=O)N1 ([pGlu]HWSYGLRP-NHEt)
outcome [1]: inactive
Potency [4]: inactive
Potency [3]: inactive

CN=C(N)NC(=O)Nc1c(C)cccc1C
outcome [1]: inactive
Potency [4]: inactive

CC(C)Cc1ccc(C(C)C(=O)OCc2ccccn2)cc1 (centres undefined)
outcome [1]: inactive
Potency [4]: inactive
Potency [3]: inactive

CC(=O)c1ccc(O)c(C(N)=O)c1
outcome [1]: inactive
Potency [3]: inactive

CC[N+]1(CC)CCC(=C(c2ccccc2)c2ccccc2)C1C (centres undefined)
outcome [1]: inactive
Potency [4]: inactive
Potency [3]: inactive

Cc1ccc2c(Cl)cc(Cl)c(O)c2n1
outcome [1]: inactive
Potency [3]: inactive

CC(=O)OC/C=C(C)/C=C/C=C(C)/C=C/C1=C(C)CCCC1(C)C
outcome [1]: inactive
Potency [4]: inactive
Potency [3]: inactive

CCS(=O)(=O)c1ccc(OC)c(C(=O)OC)c1
outcome [1]: inactive
Potency [4]: inactive
Potency [3]: inactive

Cc1c(C)c2c(c(C)c1OC(=O)CCC(=O)OCCO)CC[C@@](C)(CCC[C@H](C)CCC[C@H](C)CCCC(C)C)O2
outcome [1]: inactive
Potency [4]: inactive
Potency [3]: 5.62 µM (active)

COc1cc(C(=O)NC2CCCNC2)cc(OC)c1OC (centres undefined)
outcome [1]: inactive
Potency [4]: inactive
Potency [3]: inactive

OCCCc1ccccc1
outcome [1]: inactive
Potency [4]: inactive
Potency [3]: inactive

Cc1ccccc1C(=O)N1CC/C(=N\OS(=O)(=O)O)c2ccc(Cl)cc21
outcome [1]: inactive
Potency [4]: inactive
Potency [3]: inactive

CCCCCCCC(=O)[O-].CCCCCCCC(=O)[O-].[Zn+2]
outcome [1]: inactive
Potency [4]: inactive
Potency [3]: inactive

O=C(O)[C@@H](O)[C@H](O)[C@H](O)[C@@H](O)C(=O)O
outcome [1]: inactive
Potency [4]: inactive
Potency [3]: inactive

Cc1ccc(C(C)OC(=O)C2(C)CCC(C(=O)O)C2(C)C)cc1 (centres undefined)
outcome [1]: inactive
Potency [4]: inactive
Potency [3]: inactive

CO/N=C(/C(=O)N[C@@H]1C(=O)N2C(C(=O)O)=C(Cn3nnc(C)n3)CS[C@H]12)c1csc(N)n1
outcome [1]: inactive
Potency [4]: inactive
Potency [3]: inactive

c1ccc(C(O[C@H]2CCCN(CCc3ccc4c(c3)OCO4)C2)c2ccccc2)cc1
outcome [1]: inactive
Potency [4]: inactive

NS(=O)(=O)c1cc2c(cc1Cl)CN(C1CCCCC1)C2=O
outcome [1]: inactive
Potency [4]: inactive
Potency [3]: inactive

CC(C)C(C)(C)C(C)(C)C(C)(C)S
outcome [1]: inactive
Potency [3]: inactive

O=C(O)CCCC[P+](c1ccccc1)(c1ccccc1)c1ccccc1
outcome [1]: inactive
Potency [4]: inactive
Potency [3]: inactive

C[C@@H]1CCC[C@H](C)N1CCCC(O)(c1ccccc1)c1ccccn1 (some centres undefined)
outcome [1]: inactive
Potency [4]: inactive
Potency [3]: inactive

NCC(=O)O
outcome [1]: inactive
Potency [3]: inactive

CC(=O)N(c1onc(C)c1C)S(=O)(=O)c1ccc(N)cc1
outcome [1]: inactive
Potency [3]: inactive

O=C1CCCc2c(O)cccc21
outcome [1]: inactive
Potency [4]: inactive

CC(=O)N(CC(O)CO)c1c(I)c(C(=O)NCCO)c(I)c(C(=O)NCC(O)CO)c1I (centres undefined)
outcome [1]: inactive
Potency [4]: inactive

Cc1c(N)cccc1C(F)(F)F
outcome [1]: inactive
Potency [4]: inactive
Potency [3]: inactive

Cc1nc([N+](=O)[O-])cn1-c1ccc([N+](=O)[O-])cc1
outcome [1]: inactive
Potency [4]: inactive
Potency [3]: inactive

O=C(Nc1ccc(Cl)cc1)Nc1ccc(Cl)c(Cl)c1
outcome [1]: inactive
Potency [4]: inactive

Cc1ncc([N+](=O)[O-])n1C
outcome [1]: inactive
Potency [4]: inactive
Potency [3]: inactive

Cc1c(F)cc2c(=O)c(C(=O)O)cn3c2c1CCC3C (centres undefined)
outcome [1]: inactive
Potency [4]: inactive
Potency [3]: inactive

CCCCN(CCN(CCCC)C(=O)N1CCOCC1)C(=O)N1CCOCC1
outcome [1]: inactive
Potency [4]: inactive

O=C(c1cc(O)c(O)c(O)c1)c1ccc(O)c(O)c1O
outcome [1]: inactive
Potency [3]: inactive

CC(C)(C)c1ccc(C(=O)CCCCl)cc1
outcome [1]: inactive
Potency [4]: inactive

Cc1cccc(N(C)C(=S)Oc2ccc3c(c2)C2CCC3C2)c1 (centres undefined)
outcome [1]: inactive
Potency [4]: inactive

C[C@H]1C[C@@H]2[C@H]([C@@H](O)C[C@@]3(C)[C@H]2CC[C@]3(O)C(=O)CO)[C@@]2(C)C=CC(=O)C=C12
outcome [1]: inactive
Potency [4]: inactive
Potency [3]: inactive
